{"source": "paper PMC4552634", "about": "“A New Set of Chemical Starting Points with Plasmodium falciparum Transmission-Blocking Potential for Antimalarial Drug Discovery” (PLoS ONE, 2015)", "note": "Hit rate of the full screen: of about 13,000 compounds, about 3,200 (25%) showed an effect of 50% or more. The list shows a part of the results."}
{"test_system": "P. falciparum stage V gametocytes", "design": "BacTiter-Glo ATP luminescence viability of purified stage V gametocytes in 384-well plates, per cent inhibition versus DMSO", "settings": "48 h, 5 µM; inhibitor", "units": {"% Inhibition": "%"}}
{"compound": "COc1ccc2ccc(F)c(CC(=O)N3CCOC(CNCc4cccc(-c5ccc(F)cc5)n4)C3)c2n1", "note": "(centres unmarked) [TCMDC-135026]", "% Inhibition": -25.99}
{"compound": "COc1ccc(NC(=O)[C@H](Cc2ccccc2)Nc2nc(NCCN3CCCC3)ncc2C)cc1", "note": "[TCMDC-134860]", "% Inhibition": 27.32}
{"compound": "CC(=O)OC[C@H]1O[C@@H](C#Cc2ccccc2)[C@H](OC(C)=O)[C@@H](OC(C)=O)[C@@H]1OC(C)=O", "note": "[TCMDC-131801]", "% Inhibition": 35.52}
{"compound": "O=C(N[C@H]1CCN(CCc2ccc(O[C@H]3CCNC3)c(F)c2)C1)c1ccc(Cl)c(Cl)c1", "note": "[TCMDC-141067]", "% Inhibition": 56.15}
{"compound": "FC(F)(F)c1cccc(Nc2nc3ccccc3nc2Nc2cccc(C(F)(F)F)c2)c1", "note": "[TCMDC-124162]", "% Inhibition": 95.6}
{"compound": "COc1ccc(CCNCC(O)COc2nccc3c(S(=O)(=O)N4CCCNCC4)cccc23)cc1OC", "note": "(centres unmarked) [TCMDC-132101]", "% Inhibition": 25.52}
{"compound": "O=C(Nc1ccncc1)c1cn(-c2ccccc2)nc1-c1cccs1", "note": "[TCMDC-125605]", "% Inhibition": -55.62}
{"compound": "N#Cc1cccc(C(=O)N2CCOC(CCN3CCC(c4ccccc4)CC3)(c3ccc(Cl)c(Cl)c3)C2)c1", "note": "(centres unmarked) [TCMDC-135335]", "% Inhibition": 20.78}
{"compound": "Cn1cncc1-c1ccc2ncnc(Nc3ccc(OCc4ccccc4)cc3)c2c1", "note": "[TCMDC-137504]", "% Inhibition": -32.31}
{"compound": "CCOc1cc(NCCCNc2ncc([N+](=O)[O-])cc2C)nc2ccccc12", "note": "[TCMDC-139265]", "% Inhibition": -18.92}
{"compound": "O=C(Nc1cccc(C(F)(F)F)c1)c1cccc(S(=O)(=O)NCC2CCN(CC3CCCCC3)CC2)c1", "note": "[TCMDC-133684]", "% Inhibition": -26.22}
{"compound": "COc1ccc2nc(N3CCNCC3)nc(NCCCc3ccccc3)c2c1", "note": "[TCMDC-138367]", "% Inhibition": 61.05}
{"compound": "O=c1ccc2ncc(Cl)c3c2n1CC3CN1CCC(NCc2cc3c(cn2)OCCO3)CC1", "note": "(stereo not drawn) [TCMDC-135967]", "% Inhibition": 20.98}
{"compound": "O=S(=O)(NCCN1CCCC1)c1ccc(-c2ccc(CNCc3ccsc3)cc2)cc1F", "note": "[TCMDC-132288]", "% Inhibition": 40.86}
{"compound": "O=C1OC(c2cc3ccccc3n2S(=O)(=O)c2ccccc2)(c2cc3ccccc3n2S(=O)(=O)c2ccccc2)c2ccccc21", "note": "[TCMDC-131245]", "% Inhibition": 29.52}
{"compound": "CN1CCCN(Cc2ccc(-c3cccc(NC(=O)c4cccc(Cl)c4)c3)cc2)CC1", "note": "[TCMDC-132641]", "% Inhibition": 27.52}
{"compound": "CSc1ccc(NC(=O)Nc2cc(C)nc3ccccc23)cc1", "note": "[TCMDC-139394]", "% Inhibition": 23.44}
{"compound": "COc1ccc(CNC2Cc3ccccc3C2)cc1-c1ccc(S(=O)(=O)NCc2ccccc2)s1", "note": "[TCMDC-132252]", "% Inhibition": 67.04}
{"compound": "CCn1ncc2c(NC3CCOCC3)c(CNC(=O)c3ccnn3C)c(C)nc21", "note": "[TCMDC-136560]", "% Inhibition": 97.63}
{"compound": "COc1ccc2nccc([C@H](O)CN3CCC(NCc4nc5c(F)cccc5[nH]4)CC3)c2c1", "note": "[TCMDC-141062]", "% Inhibition": -21.41}
{"compound": "Cc1ccc(O)c(-c2cc(C(=O)Nc3ccc(S(=O)(=O)N4CCCCCC4)cc3)[nH]n2)c1", "note": "[TCMDC-125201]", "% Inhibition": -31.36}
{"compound": "Nc1cc(-c2cc3c(OCc4ccccc4)cccc3[nH]2)ccn1", "note": "[TCMDC-134290]", "% Inhibition": -55.8}
{"compound": "CCOc1cc(Br)c(C(C)NC(=O)c2ccccc2)cc1OCC", "note": "(centres unmarked) [TCMDC-123743]", "% Inhibition": 65.54}
{"compound": "Cc1cc(NC(=O)Nc2ccc3ncccc3c2)c2ccccc2n1", "note": "[TCMDC-139829]", "% Inhibition": -30.57}
{"compound": "CCOc1cccc(C2c3c(oc4ccccc4c3=O)C(=O)N2CCN(CC)CC)c1", "note": "(centres unmarked) [TCMDC-124476]", "% Inhibition": -6.195}
{"compound": "N#Cc1cccc(NC(=O)Nc2ccc(-c3csc(-c4nc5ccccc5[nH]4)c3)cc2)c1", "note": "[TCMDC-133188]", "% Inhibition": 30.15}
{"compound": "COc1cccc2cc(C(=O)N[C@@H](CC(C)C)C(=O)N[C@H](/C=N/NC(=O)OC(C)(C)C)CC(=O)OC(C)(C)C)oc12", "note": "[TCMDC-136085]", "% Inhibition": 28.48}
{"compound": "O=C1Nc2cccc3c2C1(CCCCCN1CCC(c2c[nH]c4ccncc24)CC1)CCC3", "note": "(centres unmarked) [TCMDC-140504]", "% Inhibition": 73.67}
{"compound": "Cc1ccc(O)cc1Nc1ccnc2cc(-c3csc(CN4CCN(C)CC4)n3)ccc12", "note": "[TCMDC-138459]", "% Inhibition": 29.46}
{"compound": "O=C(NC1CCN(Cc2ccccc2O)C1)c1ccc(-c2ccccc2)cc1", "note": "(stereo not drawn) [TCMDC-141747]", "% Inhibition": 74.99}
{"compound": "Cc1nnsc1C(=O)Nc1cccc(-c2ccc(-c3nc4cc(F)ccc4[nH]3)s2)c1", "note": "[TCMDC-137089]", "% Inhibition": 59.58}
{"compound": "O=C(NCCCN1CCC(N2CCCCC2)CC1)c1ccc2nc(N3CCCCC3)sc2c1", "note": "[TCMDC-124404]", "% Inhibition": 56.64}
{"compound": "CC(C)(C)c1ccc(S(=O)(=O)Nc2cc(Cl)ccc2Cn2ccc(N3CCNCC3)nc2=O)cc1", "note": "[TCMDC-132581]", "% Inhibition": 5.996}
{"compound": "CN1CCN(CC(O)CNC(=O)Nc2ccc(Br)cc2)CC1", "note": "(centres unmarked) [TCMDC-134635]", "% Inhibition": 15.1}
{"compound": "COc1cc(C)c(NC(=O)c2cccc3c(=O)c(C)c(-c4ccccc4)oc23)cc1OC", "note": "[TCMDC-125261]", "% Inhibition": -26.52}
{"compound": "Cc1csc(NC(=O)c2cn(-c3ccccc3)nc2-c2cccs2)n1", "note": "[TCMDC-124531]", "% Inhibition": 15.91}
{"compound": "COc1ccc2nccc(N(C)CC3(O)CCN(CC(O)c4ccc5c(c4)NC(=O)CS5)CC3)c2n1", "note": "(stereo not drawn) [TCMDC-141471]", "% Inhibition": 38.6}
{"compound": "COc1ccc(CNC2CCN(C)CC2)cc1-c1ccc(S(=O)(=O)NCCN2CCCC2)s1", "note": "[TCMDC-132259]", "% Inhibition": 103.7}
{"compound": "CC(C)N1CCC(N(Cc2ccc(-c3ccc(C(F)(F)F)cc3)cc2)C(=O)Cn2c(SCc3cccc(F)c3F)cc(=O)c3ccccc32)CC1", "note": "[TCMDC-141157]", "% Inhibition": 117.9}
{"compound": "CCN(CC)CCNc1ccnc2[nH]c3ccc(Cl)cc3c12", "note": "[TCMDC-131832]", "% Inhibition": 4.266}
{"compound": "COc1ccc(C(C(=O)NC2CCN(C[C@H](O)c3ccnc4ccc(OC)cc34)CC2)N2CCN(c3ccc([N+](=O)[O-])cc3)CC2)cc1", "note": "(stereo partly drawn) [TCMDC-140992]", "% Inhibition": -4.461}
{"compound": "COC(=O)c1ccc(C(=O)NCCCCN2CCC(c3ccc4c(c3OC)CCCC4)CC2)cc1-c1ccc(C(F)(F)F)cc1", "note": "[TCMDC-138705]", "% Inhibition": -64.43}
{"compound": "COc1ccc(CNC2CCN(C)CC2)cc1-c1ccc(S(=O)(=O)NCCc2ccccn2)c(C)c1", "note": "[TCMDC-132271]", "% Inhibition": 72.47}
{"compound": "CC(CCc1ccccc1)NCC(O)c1ccc2c3c(cccc13)C(=O)N2C", "note": "(centres unmarked) [TCMDC-131252]", "% Inhibition": 17.04}
{"compound": "Cc1cc(N2CCOCC2)nc(Nc2ccc(NC(=O)Nc3ccc(F)cc3)cc2)n1", "note": "[TCMDC-124956]", "% Inhibition": -1.746}
{"compound": "Cc1[nH]c(C)c(-c2ccc(-c3ccccc3F)nc2)c(=O)c1Cl", "note": "[TCMDC-135927]", "% Inhibition": 68.96}
{"compound": "CC(=O)Nc1ccc(CN2CCC(CNC(=O)c3cc(-c4cccc(C(F)(F)F)c4)cs3)C2)cc1.O=C(O)C(F)(F)F", "note": "(stereo not drawn) [TCMDC-134456]", "% Inhibition": 0.3319}
{"compound": "CN(C)C(=O)c1ccc(CN(Cc2ccc(OC(C)(C)C)cc2)Cc2ccc3c(c2)OCCO3)cc1", "note": "[TCMDC-136615]", "% Inhibition": 62.57}
{"compound": "CC(C)(C)c1cc(C(=O)N2CCN(c3ccc(C(F)(F)F)cn3)CC2)n(Cc2ccc(F)cc2)n1", "note": "[TCMDC-123791]", "% Inhibition": 22.03}
{"compound": "N=C1NC(=O)C(=Cc2cn(-c3ccccc3)nc2-c2cccc(S(=O)(=O)N3CCCC3)c2)S1", "note": "[TCMDC-123756]", "% Inhibition": 0.418}
{"compound": "CN(CCC(O)c1ccc(Cl)c(Cl)c1)CC1CC1C(=O)c1ccccc1", "note": "(stereo not drawn) [TCMDC-136791]", "% Inhibition": 31.08}
{"compound": "CCOc1ccc(S(=O)(=O)N(C)c2ccc(OCC(=O)Nc3nccs3)cc2)cc1", "note": "[TCMDC-123622]", "% Inhibition": 21.93}
{"compound": "O=C(C=Cc1ccc(-c2ccccc2)cc1)N1CCC(CCN2CCC(c3c[nH]c4ccccc34)CC2)CC1", "note": "[TCMDC-139941]", "% Inhibition": 105.7}
{"compound": "Cc1cccc2[nH]c(-c3cccc(-c4cccc(CNCc5ccccc5)c4)c3)nc12", "note": "[TCMDC-132713]", "% Inhibition": 10.68}
{"compound": "O=C(C1COc2ccccc2O1)N(CCCn1ccnc1)Cc1csc(-c2ccc(CNCc3ccccc3)cc2)n1", "note": "(centres unmarked) [TCMDC-141813]", "% Inhibition": 25.07}
{"compound": "Cc1ccc2[nH]c3c(c2c1)CC(C(=O)NCCC(C)C)NC31CCN(Cc2ccccc2)CC1", "note": "(stereo not drawn) [TCMDC-141090]", "% Inhibition": 28.05}
{"compound": "CN1CCN(Cc2cccc(Nc3nccc(Nc4ccc(Oc5ccccc5)cc4)n3)c2)CC1", "note": "[TCMDC-138614]", "% Inhibition": -13.87}
{"compound": "Cc1cc(Cl)ccc1N(Cc1ccccc1)c1ccnc(Cl)n1", "note": "[TCMDC-138722]", "% Inhibition": -10.33}
{"compound": "Cn1nc(-c2cccc(CNC3CCc4ccccc43)c2)c2cnc(NC3CCCC3)nc21", "note": "(centres unmarked) [TCMDC-135030]", "% Inhibition": -10.51}
{"compound": "c1ccc(CSC2=NNC(c3ccccn3)S2)cc1", "note": "(stereo not drawn) [TCMDC-123769]", "% Inhibition": 99.43}
{"compound": "Oc1ccc(Nc2ccnc3cc(Cl)ccc23)cc1", "note": "[TCMDC-125528]", "% Inhibition": -45.78}
{"compound": "N#Cc1ccc(C=CC(=O)NC2CCC(CCN3CCc4ccc(-c5cnccn5)cc4CC3)CC2)cc1", "note": "(centres unmarked) [TCMDC-140327]", "% Inhibition": -34.09}
{"compound": "CCC(=O)c1ccc(-c2ccc(=O)n(CC(=O)N(CCN(CC)CC)Cc3ccc(-c4ccc(C(F)(F)F)cc4)cc3)n2)cc1", "note": "[TCMDC-141574]", "% Inhibition": 82.08}
{"compound": "CC(C)CCN(Cc1cncn1Cc1cccc(Cl)c1)C(=O)c1cncc(-c2ccccc2)c1", "note": "[TCMDC-132465]", "% Inhibition": 21.61}
{"compound": "NCCNc1ccnc2cc(Cl)ccc12", "note": "[TCMDC-125850]", "% Inhibition": 23.17}
{"compound": "O=C(Nc1cccc(CN2CCN(Cc3cccc(O)c3)CC2)c1)c1ccc(Cl)c(Cl)c1", "note": "[TCMDC-134618]", "% Inhibition": 76.18}
{"compound": "COc1ccc(C2CCN(CCN3CCC(NC(=O)c4cccc(-c5ccncc5)c4)CC3)CC2)c(OC)c1", "note": "[TCMDC-135431]", "% Inhibition": -2.358}
{"compound": "Cn1nc(-c2ccccc2F)c2cc(C(=O)NC3CCN(Cc4ccccc4)CC3)sc21", "note": "[TCMDC-123582]", "% Inhibition": 63.05}
{"compound": "Cc1ccc(-c2ccc(Cl)cc2Oc2cnc(N)nc2N)o1", "note": "[TCMDC-132599]", "% Inhibition": 4.58}
{"compound": "CC(C)C(=O)Nc1c(F)cc(F)cc1CCc1ccc(O)cc1", "note": "[TCMDC-137532]", "% Inhibition": 15.35}
{"compound": "COc1ccc(CCNC(=O)c2ccccc2O)cc1-c1ccc(C(C)(C)C)cc1", "note": "[TCMDC-136182]", "% Inhibition": 40.5}
